High-throughput results deposited in PubChem by NMMLSC.
Sampled rows, rich in hits. Any-hit rate of the full collection: about 3.5%.
Bead autofluor: counter-screen for toxin protease inhibitors: compound fluorescence; compound autofluorescence counterscreen, microsphere flow cytometry; stronger effect = higher value; fluorescence intensity (concentration not given with the values); 3.1% of 360,000 active; AID 624483; in the data active = fluorescence intensity above about 16000; inconclusive = no clear call, values can overlap the other calls
BoNT F protease: BoNT F light chain protease inhibition; inhibition, % at 10 µM; Multiplex microsphere protease cleavage assay, flow cytometry; 0.22% of 360,000 active; in the data active = inhibition above about 35%, passing the limit was not always enough; inconclusive = no clear call, values can overlap the other calls; also: plate controls were buffer without enzyme for full effect and enzyme alone for no effect
BoNT-A LC inh2: blocks Botulinum neurotoxin A light chain protease | multiplex microsphere protease substrate cleavage, flow cytometry | inhibition, % at 10 µM | 0.17% of 360,000 active; also: plate controls were buffer without enzyme for full effect and enzyme alone for no effect
Anthrax LF prot: inhibitors of Bacillus anthracis lethal factor protease | 0.12% of 360,000 active | inhibition, % at 10 µM | multiplex microsphere protease cleavage assay, LF | P15917; also: plate controls were buffer without enzyme for full effect and enzyme alone for no effect
An asterisk follows results filed as active; ? = inconclusive. Rule as the data show it, unless noted: active = inhibition above about 30%; inconclusive = no clear call, values can overlap the other calls; inactive = below that.

SMILES	Bead autofluor	BoNT F protease	BoNT-A LC inh2	Anthrax LF prot
Cc1[nH]c(C)c(S(=O)(=O)NCc2ccc(F)cc2)c1C(=O)N1CCCCC1	6637	-2	-1	-3
O=C(CSc1nc2cc(Cl)ccc2o1)NCCc1ccccc1	19890*	-4	-1	0
O=C(O)c1cc(N/N=C/c2ccc3c(c2)OCCO3)ccc1Cl	2521	38*	2	1
Cc1ccc(N2C(=O)[C@@H]3Cc4ccccc4CN3C2=O)cc1	21075*	3	2	-15
Cc1nn(Cc2ccc(Cl)cc2Cl)c(C)c1NC(=O)c1nn(C)cc1Cl	10190	-5	0	-1
CCn1c(CN2CCN(C(=O)c3ccco3)CC2)nc2c1c(=O)n(C)c(=O)n2C	21356*	5	?	1
COc1ccc(-n2nc(C(=O)NCC(=O)Nc3cccc(Cl)c3)c3ccccc3c2=O)cc1	5240	4	2	1
COc1ccc(N(C(=O)c2cccc([N+](=O)[O-])c2)S(=O)(=O)c2ccc3c(c2)n(C)c(=O)n3C)cc1	16542*	0	?	-5
COc1cc2c(cc1OC)C(c1ccc(-c3ccccc3Cl)o1)=NCC2	20487*	6	7	0
CCOc1ccc(N(Cc2cc3cc(C)ccc3[nH]c2=O)S(=O)(=O)c2ccccc2)cc1	6244	-1	0	1
O=C(Nc1ccccc1C(F)(F)F)C1CC(=O)N(c2ccccc2F)C1 (stereo not given)	21214*	4	4	-9
COc1ccc(-c2nnc3n2N=C(C)CS3)cc1	23552*	-1	?	-1
O=S(=O)(Cc1ccccc1)N1CCN(C/C=C/c2ccccc2)CC1	25473*	-8	-5	-1
COC(=O)C1CSc2[nH]c(=O)sc2C1c1ccccc1 (stereo not given)	23079*	0	0	-1
N#Cc1c(Cl)nsc1NCCN1CCOCC1	3255	-9	-1	-10
O=C(Cc1ccccn1)Nc1ccccc1	22456*	2	1	2
O=C(Nc1ncnc2c1ncn2[C@@H]1O[C@H](/C=C/C(=O)N2CCN(c3ccc(F)cc3)CC2)[C@@H](O)[C@H]1O)c1ccccc1	5887	0	0	5
O=C(Cn1cc([N+](=O)[O-])cn1)N1CCN(Cc2ccc3c(c2)OCO3)CC1	5651	-2	2	-1
S=c1nc(-c2ccc(Cl)cc2)[nH][nH]1	3952	?	2	-16
CC1(CO)CCCC1NCCNC1CCCC1(C)CO (stereo not given)	5970	5	0	-3
CC1(C(=O)NS(=O)(=O)c2ccccc2C(F)(F)F)CCN1C(=O)CCc1cccs1 (stereo not given)	3605	4	0	4
O=c1c2ccccc2sn1-c1ccccc1	3386	0	70*	2
O=S(=O)(c1ccc(Cl)s1)N1CCN(Cc2ccccc2)CC1	2762	0	0	-3
CC(C)(C)NC(=S)NCc1cccnc1	23776*	-2	-2	-2
Cc1ccn(-c2ccc([N+](=O)[O-])cc2)n1	20585*	-1	0	-2
SMILES	Bead autofluor	BoNT F protease	BoNT-A LC inh2	Anthrax LF prot
CCOC(=O)C1=C(N)n2c(s/c(=C/c3ccco3)c2=O)=C(C(=O)OC)C1c1ccco1 (stereo not given)	20070*	0	?	0
CCOC(=O)C1CCN(C(c2cc3ccc(C)cc3[nH]c2=O)c2nnnn2C2CCCCC2)CC1 (stereo not given)	28733*	1	-3	1
CN(C)CCNc1nc(-c2ccco2)c2c(c1C#N)CC(C)(C)OC2	24132*	-1	-2	2
CCOc1ccc(S(=O)(=O)N2CCC(C(=O)NC3CC3)CC2)cc1C	5522	4	0	-2
Cc1c2c(nc3ccccc13)CC(C)(C)CC2=O	4333	-1	0	1
CCOC(=O)Cc1cc(=O)[nH]c(/N=C(\N)Nc2ccc(C)cc2C)n1	23280*	-1	0	1
COc1cccc(CNC(=O)CCn2c(=O)oc3ccccc32)c1	25239*	-4	-3	-3
CC1(C(=O)NC2CCCCCCC2)CC1(Cl)Cl (stereo not given)	17224*	-3	-3	-5
O=C(NCc1ccccn1)[C@@H]1CCCN1C(=O)[C@@H]1CCCN1C(=O)c1c(F)cccc1F	6002	-7	-1	-6
CCOC(=O)C1(C)C(=O)CC2c3nc4ccccc4cc3CN2C1=O (stereo not given)	3087	-2	-1	1
CCCCOc1ccc(C(=O)Nn2cnnc2)cc1	23869*	0	?	-5
COc1ccc(C(CNC(=O)c2ccc(-c3nc4ccccc4s3)o2)N2CCCC2)cc1 (stereo not given)	20254*	-4	-11	6
COc1ccc(NC(=O)C2CCN(S(=O)(=O)c3ccc4c(c3)NC(=O)CO4)CC2)cc1	5616	1	2	-2
CCOC(=O)NC(=O)c1cn(N(C)c2ncc(C(F)(F)F)cc2Cl)c(=O)[nH]c1=O	21416*	-67	-17	-23
COc1ccc2nc(NC(=O)c3cc(C)oc3C)sc2c1	?	-7	-1	-9
O=C1c2cccnc2C(O)N1Cc1ccc(F)cc1 (stereo not given)	23014*	1	0	-5
CSc1ccccc1NC(=O)Nc1cccc(Cl)c1	23180*	0	0	-2
Cc1cc(C)nc(N2CCCC(C(=O)NC(C)CCc3ccco3)C2)n1 (stereo not given)	23504*	-2	?	-2
Cc1ccc(NC(=O)C(C)NS(=O)(=O)c2ccc(F)cc2)cc1C (stereo not given)	2522	0	0	-2
Cc1cccc(NC(=O)c2ccc(Cl)c(S(=O)(=O)N3CCCCC3)c2)n1	7578	-5	-4	0
O=C(NCc1ccc(F)cc1)N[C@@H](Cc1ccccc1)C(=O)O	22456*	2	2	-1
Cc1cccc(CN2CCN(c3ncccn3)CC2)c1	4222	?	0	0
CC(=O)c1cccc(N(CC(=O)Nc2ccc(F)cc2F)S(C)(=O)=O)c1	22378*	1	1	-4
O=C(CSc1ncn(-c2ccccc2)n1)Nc1nc2ccccc2s1	22783*	2	2	-2
CCCCCn1c(=NC(C)=O)c(C#N)cc2c(=O)n3ccccc3nc21	23665*	0	2	0
SMILES	Bead autofluor	BoNT F protease	BoNT-A LC inh2	Anthrax LF prot
O=C(CSc1nc2c(oc3ccccc32)c(=O)n1CC1CCCO1)NCc1ccccc1 (stereo not given)	5641	2	-2	1
NC(=O)CSc1ncnc2c1oc1ccccc12	5264	1	0	-9
Cc1ccc(NC(=O)CN2C(=O)NC3(CCc4ccccc43)C2=O)cc1 (stereo not given)	3357	-2	1	-5
CCc1noc(C)c1C(=O)N1CCCC1	16196*	0	?	-1
Cc1ccc(NC(=O)COC(=O)COc2cccc3c2OC(C)(C)C3)c(C)c1	?	11	-2	2
Cc1ccc(Cl)cc1N1CCN(S(=O)(=O)c2c(C)[nH]c(C)c2C(=O)N2CCCCC2)CC1	5336	0	-2	-4
O=C(Nc1cc(C(F)(F)F)ccc1F)C1Cc2c(-c3ccccc3Oc3ccccc3)ccnc2O1 (stereo not given)	3303	-6	0	-2
Cc1cc(C)n2[nH]c(=O)cc2n1	3555	-5	0	-4
Cc1ccccc1OCC(=O)OC(C(=O)c1ccccc1)c1ccccc1 (stereo not given)	2505	0	0	0
CCOC(=O)C(C)(C)Sc1ncnc2nc[nH]c12	23381*	3	?	-1
CC1CCCC(N2CCN(C(=O)c3ccc([N+](=O)[O-])cc3)CC2)C1 (stereo not given)	3140	?	4	-22
